beta cell repl: inducers of beta-cell replication in MIN6 cells. MIN6 cells proliferation, ATPlite luminescence, 48 h; cells starved in 0.2% serum; 100% = growth in 10% serum. proliferation, % at 10 µM. 0.29% of 330,000 active. AID 2380;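 active = compounds whose signal lies at least 3.5 SD above the mean of all wells on their plate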
H9c2 protect: protects H9c2 cardiomyocytes from peroxide injury; H2O2 injury protection, ATPLite, 2 h; protection from H2O2 cell death, % at 20 µM; 0.63% of 360,000 active; AID 588492;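 active = compounds giving at least 50% protection of heart cells from peroxide-induced death in the single-dose screen, raw or plate-pattern-corrected value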
Yeast superoxide: lowers age-related superoxide in aged yeast cells | superoxide response (% of plate mean), % at 10 µM | S. cerevisiae aged cells, superoxide DHE fluorescence; stronger effect = lower value | 0.18% of 330,000 active;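 active = superoxide response under a set limit, about three screen SD below normal, cut at about 65% in these data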;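 note: yeast aged for seven days with compound at 30 °C before DHE staining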
HSV replic up: increases HSV replication in cells; HSV replication augmentation in cells, fold increase; 0.005% of 220,000 active; maximum fold increase; AID 1956; in the data active = maximum fold increase above about 1.5; tested in PC3 cells
V-ATPase pH: alters yeast V-ATPase proton transport; S. cerevisiae, pHLuorin cytosolic pH fluorescence; response, % at 10 µM; 0.37% of 350,000 active; in the data active = response mostly above about 7.3%, no sharp cut-off; inactive = mostly below about 5.4%; note: actives read high
p-CIP stab down: p/CIP protein destabilization. Q05BA5. F442A p/CIP-EGFP cells, EGFP fluorescence, 16 h. decrease of EGFP signal, % at 10 µM. 0.01% of 290,000 active. AID 1984;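 active = EGFP signal decrease of at least 30% at 10 µM or well 3 SD below plate mean, unless failing retest; inactive = the rest, including hits failing retest or dose response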
Target sequence (Q05BA5 1-1403): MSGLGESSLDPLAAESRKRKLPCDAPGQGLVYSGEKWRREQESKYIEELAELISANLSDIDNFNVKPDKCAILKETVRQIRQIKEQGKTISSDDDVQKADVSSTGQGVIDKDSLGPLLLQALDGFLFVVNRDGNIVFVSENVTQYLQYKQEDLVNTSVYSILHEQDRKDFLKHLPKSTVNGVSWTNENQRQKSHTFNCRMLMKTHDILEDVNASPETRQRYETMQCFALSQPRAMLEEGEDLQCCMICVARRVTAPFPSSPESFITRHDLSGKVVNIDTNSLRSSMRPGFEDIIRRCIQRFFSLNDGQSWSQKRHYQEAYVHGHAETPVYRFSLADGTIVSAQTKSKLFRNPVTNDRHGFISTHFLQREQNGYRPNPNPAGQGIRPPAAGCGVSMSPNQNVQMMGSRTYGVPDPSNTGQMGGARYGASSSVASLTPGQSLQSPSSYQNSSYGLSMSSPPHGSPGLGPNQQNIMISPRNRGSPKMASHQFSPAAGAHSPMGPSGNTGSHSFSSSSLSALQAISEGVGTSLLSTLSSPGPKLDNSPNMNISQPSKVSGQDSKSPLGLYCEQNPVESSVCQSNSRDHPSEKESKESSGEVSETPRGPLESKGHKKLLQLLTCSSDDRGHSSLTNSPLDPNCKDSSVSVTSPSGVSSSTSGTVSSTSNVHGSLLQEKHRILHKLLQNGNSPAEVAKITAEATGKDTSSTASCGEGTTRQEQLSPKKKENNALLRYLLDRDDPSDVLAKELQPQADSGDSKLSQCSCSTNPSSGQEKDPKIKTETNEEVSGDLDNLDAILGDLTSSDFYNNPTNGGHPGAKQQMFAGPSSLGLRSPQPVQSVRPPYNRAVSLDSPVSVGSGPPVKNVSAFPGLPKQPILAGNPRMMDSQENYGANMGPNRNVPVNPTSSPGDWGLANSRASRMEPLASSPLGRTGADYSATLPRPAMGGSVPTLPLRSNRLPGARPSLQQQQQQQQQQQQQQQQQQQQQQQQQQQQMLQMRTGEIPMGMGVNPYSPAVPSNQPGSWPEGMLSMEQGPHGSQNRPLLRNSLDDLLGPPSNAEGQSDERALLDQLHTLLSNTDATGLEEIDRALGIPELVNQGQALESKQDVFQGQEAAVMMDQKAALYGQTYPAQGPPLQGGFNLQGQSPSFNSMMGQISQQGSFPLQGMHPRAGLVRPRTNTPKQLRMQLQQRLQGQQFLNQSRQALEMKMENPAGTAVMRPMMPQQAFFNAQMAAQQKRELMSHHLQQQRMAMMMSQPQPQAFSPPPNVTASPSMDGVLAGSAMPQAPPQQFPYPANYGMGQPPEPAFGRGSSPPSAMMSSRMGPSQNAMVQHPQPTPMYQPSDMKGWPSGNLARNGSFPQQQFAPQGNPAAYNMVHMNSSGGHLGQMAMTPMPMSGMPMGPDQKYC
Superoxide pick: yeast aging superoxide inhibition, cherry pick confirmation | shares compounds with Yeast superoxide | S. cerevisiae aging, superoxide DHE fluorescence; stronger effect = lower value | superoxide response (% of plate), % at 10 µM | 1% of 850 active;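 active = superoxide signal below 65% of the plate average of sample wells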;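 note: cells aged with compound for 7 days at 30 degrees C before staining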
DHE fluor count: DHE fluorescence interference, counter-screen artifact | shares compounds with Yeast superoxide | S. cerevisiae BY4741, flow cytometry; stronger effect = lower value | fluorescence response, % at 10 µM | 850 tested, under 10 active | AID 435000;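 active = fluorescence response below 15%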;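 note: lower means stronger quenching of DHE signal or ROS scavenging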
A number is an active result; n = inactive; x = no result given. Rows were chosen to be rich in hits. Some 1.4% of all compounds tested hit in one or more screens of this group.

SMILES	beta cell repl	H9c2 protect	Yeast superoxide	HSV replic up	V-ATPase pH	p-CIP stab down	Superoxide pick	DHE fluor count
COCc1nnc(NC(=O)c2ccc(S(=O)(=O)N3CCCC3)cc2)o1	n	n	n	x	n	n	n	n
Cc1nc2ccc(NC(=O)c3nn(C(C)C)c(=O)c4ccccc34)cc2s1	n	n	n	n	n	n	x	x
O=C(CN1CCN(c2ccccn2)CC1)Nc1ccccc1	n	n	n	n	n	n	n	n
COc1ccc(C2(C(=O)NCCc3ccccc3)CCCC2)cc1OC	n	n	47	x	n	n	n	n
Cc1cccc(NC(=O)c2cc(C)nc3ccccc23)c1	n	n	56	x	n	n	n	n
COc1cccc(Cn2nnc(C(=O)NCc3ccc4c(c3)OCO4)c2N)c1	n	n	64	n	n	n	n	n
CCNC(=O)COC(=O)/C=C/c1cccs1	n	n	n	n	n	n	x	x
Cc1ccc(S(=O)(=O)N(C)C)cc1NC(=O)CCNC(=O)c1ccco1	n	n	n	x	n	n	x	x
O=C(CCN1C(=O)c2ccc([N+](=O)[O-])cc2C1=O)Nc1ccccc1C(=O)O	n	n	n	n	n	n	x	x
COC(=O)C1CCN(C(=O)COC(=O)CSc2ccc(C(N)=O)cc2[N+](=O)[O-])CC1	n	n	n	x	n	x	x	x
CCOC(=O)C(Oc1ccc(=O)n(-c2ccccc2)n1)C(C)=O (configuration not stated)	n	n	n	n	n	n	x	x
Nc1ccc(S(=O)(=O)Nc2ccc(S(N)(=O)=O)cc2)cc1	n	n	n	n	n	n	n	n
S=C(N/N=C/c1ccccc1Cl)Nc1cccc(Cl)c1Cl	n	n	n	n	n	n	x	x
Cc1noc(C)c1C(=O)N(CC(C)C)c1nc2ccccc2s1	n	n	61	x	n	n	n	n
CC(C)(C)n1nc(-c2ccc(F)cc2)c2c(N)ncnc21	n	n	32.0	n	n	n	n	n
O=C(c1cccc(F)c1)N1CCN(c2cccc(Cl)c2)CC1	n	n	n	n	n	n	n	n
Cc1ccc(N2CCN(C(=O)c3ccccc3Br)CC2)c(C)c1	n	n	n	n	n	n	n	n
O=C(NNc1nc(=O)c2cccnc2s1)c1ccccc1O	n	n	50	n	n	n	n	n
O=C1CC(=C(c2ccccc2)c2ccccc2)C(=O)N1CCCN1CCN(c2cccc(Cl)c2)CC1	n	n	n	n	n	n	x	x
CCCCCn1nc(C(=O)N(CC)c2c(N)n(CCCC)c(=O)[nH]c2=O)c2ccccc2c1=O	n	n	n	x	n	x	x	x
C=CCn1c(C(C)NC(=O)COC)nc2ccccc21 (configuration not stated)	n	n	n	n	n	n	x	x
N#Cc1ccc(Cl)cc1NC(=O)CNCc1cccs1	n	n	63	x	n	n	n	n
C=CCn1c(COc2ccc(F)cc2)nnc1SCC(=O)NC1CC1	n	n	n	x	n	x	x	x
O=C(NC(Cc1ccccc1)C(=O)O)/C(=C/c1ccccc1)NC(=O)c1ccccc1 (configuration not stated)	n	n	65	n	n	n	n	n
COc1cc(OC)cc(-c2oc(=O)c3cc(OC)c(OC)cc3c2C#CCCO)c1	n	n	n	x	n	x	x	x
SMILES	beta cell repl	H9c2 protect	Yeast superoxide	HSV replic up	V-ATPase pH	p-CIP stab down	Superoxide pick	DHE fluor count
Cc1nc(C)c(C(=O)O)c(-c2ccsc2)c1C(=O)O	n	n	61	n	n	n	n	n
COc1cc(C#N)c(NC(=S)N2CCOCC2)cc1OC	n	x	n	n	x	n	x	x
C=CCNC(=S)NCC	n	n	65	n	n	n	n	n
CCOC(=O)c1c[nH]c2nc(C)ccc2c1=O	n	n	n	n	n	n	x	x
CCCCn1c(=O)c2c(O)cc(=O)oc2c2ccccc21	n	n	43	x	n	n	n	n
O=C(O)Cn1c2ccccc2c2ccccc21	n	n	n	n	n	n	n	n
CCOC(=O)Cc1nnc(NC(=O)CSc2nnc3c4ccccc4n(C)c3n2)s1	n	n	n	n	n	n	x	x
CCN(CC)S(=O)(=O)c1ccc(N2CCCC2)c(NC(=O)Cc2cc(OC)c(OC)c(OC)c2)c1	n	n	n	x	n	n	n	n
COc1ccc(C(=O)NCc2nnc(SCC(=O)N3CCOCC3)o2)cc1	n	n	n	n	n	n	x	x
CC1CCCN(S(=O)(=O)c2ccc(C(=O)Nc3nnc(-c4ccco4)o3)cc2)C1 (configuration not stated)	n	n	n	x	n	n	x	x
CC(=O)Nc1ccc(S(=O)(=O)Nc2ccc(Nc3ccccc3)cc2)cc1	n	n	n	x	n	n	x	x
CCCC(=O)N1CCN(c2ccc(NC(=O)c3cc4ccccc4o3)cc2Cl)CC1	n	n	n	n	n	n	x	x
CCN(CC)CCCNc1nc2cc(OC)c(OC)cc2c2nc(-c3cccnc3)nn12	n	n	n	n	n	n	x	x
Cc1ccc(-n2cc(-c3ccccc3)c3c(NN4CCOCC4)ncnc32)cc1	n	n	62	n	n	n	n	n
CCOC(=O)c1cnc2cc(-c3ccc(Br)cc3)nn2c1C	n	n	n	x	n	n	n	n
Cc1cccc(OCC(=O)NC2CCCCCC2)c1C	n	n	n	x	n	n	x	x
O=C(c1cccnc1)N1CCN(c2ccc(Cl)cc2)CC1	n	n	44	n	n	n	n	n
CC(Oc1cc(-c2ccccc2)cc2ccccc12)C(=O)N1CCOCC1 (configuration not stated)	n	n	n	n	n	n	x	x
O=C(NCc1cccnc1)C(=O)NCC(c1ccco1)N1CCOCC1 (configuration not stated)	n	n	n	n	n	n	x	x
N=c1oc2cc(O)ccc2cc1C(=O)Nc1ccc(Cl)cc1	n	n	50	x	n	n	n	n
CCN(CC)S(=O)(=O)c1ccc(N2CCCC2)c(NC(=O)Cc2ccc(OC)cc2)c1	n	n	n	n	n	n	n	n
CC(C)CN(CC(C)C)S(=O)(=O)c1cc([N+](=O)[O-])ccc1N1CCCCCC1	n	n	n	n	n	n	x	x
O=C(CCC(=O)Nc1ccccc1)NNC(=O)COc1ccccc1	n	n	n	n	n	n	x	x
CN(NC1OC(=O)c2ccccc21)c1ccc(Cl)cc1[N+](=O)[O-] (configuration not stated)	n	n	55	n	n	n	n	n
O=C(CN1CCN(c2ccccn2)CC1)Nc1ccc(F)c(F)c1	n	n	n	x	n	n	n	n
CCOC(=O)C1CCN(C(=O)/C(C)=C\c2ccccc2)CC1	n	n	n	n	n	n	x	x

Compound activity from PubChem.
